14 compounds from PubChem BioAssay (NCI) can be followed below.

Holding throughout (test): NCI-60 one-dose screen, 48 h (100 = growth as untreated, 0 = no growth, -100 = all killed)
What all share (details): 10 µM unless noted

The test system of experiment [1] is T-47D breast.
The test system of experiment [2] is BT-549 breast.
Experiment [3] concerns MDA-MB-435 melanoma.
In experiment [4] the test system is SW-620 colon.
Experiment [5] relates to MCF7 breast.
Experiment [6] deals with HCT-116 colon.
Experiment [7] deals with HCC-2998 colon.
The subject of experiment [8] is KM12 colon.

The panel holds about 83,000 compounds, 20% with a hit somewhere; the sample as a whole holds those more often.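 48-hour exposure, single concentration, 96-well plates; percent growth endpoint where 0 means no net growth. Active: below 10.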 Values without a mark were called inactive. Calls of active or inactive are those of the source.

Regarding `Clc1nccc2c(-c3csc(-c4c[nH]c5ccccc45)n3)c[nH]c12`, the growth in experiment [1] was 37%; in experiment [2], 65.7%; in experiment [3], 53.9%; in experiment [4] it was 7.87% (active); in experiment [5], 49.6%; in experiment [6] it was 39.7%. Besides, the growth is 63.7% in experiment [7] and 47.5% in experiment [8].
For the compound `COc1cccc2c(N=NC(=O)c3ccc(S(N)(=O)=O)cc3)c(O)[nH]c12`, the growth is 92.9% in experiment [1]; 94.3% in experiment [2]; 100% in experiment [3]; 94.8% in experiment [4]; 91.1% in experiment [5]; 99.4% in experiment [6]. The growth in experiment [7] is 113%; in experiment [8], 101%.
`CCn1cc(CNc2ccc(C(=O)Nc3cc4cc(OC)c(OC)cc4c(C)n3)cc2)c(C)n1`: the growth in experiment [1] is -15.4% (active); in experiment [2], -4.64% (active); in experiment [3], 48.4%; in experiment [4] it was 59.9%; in experiment [5] it was 30%; in experiment [6], 25.4%. The growth in experiment [7] was 62.2%; in experiment [8] it was 23%.
Regarding `CSCCC(NC(=O)c1ccccc1)C(=O)N/N=C1\S/C(=C/c2ccc(Cl)cc2)C(=O)N1C` (configuration not stated), the growth was 82.9% in experiment [1]; 87.3% in experiment [2]; 86.2% in experiment [3]; 93.5% in experiment [4]; 83.9% in experiment [5]; 55.2% in experiment [6]. Besides, the growth is 96.7% in experiment [7] and 88.9% in experiment [8].
On to `COCCCOc1cc(C[C@@H](C[C@H](N)[C@@H](O)C[C@H](C(=O)NCC(C)(C)C(N)=O)C(C)C)C(C)C)ccc1OC`, for which the growth in experiment [1] was 107%; in experiment [2] it was 110%; in experiment [3], 98.9%; in experiment [4], 105%; in experiment [5] it was 95.1%; in experiment [6], 101%. Besides, the growth in experiment [7] is 102%; in experiment [8], 109%.
In the case of `COc1cc(/C=C\c2cc(/C=C\c3ccc(O)c(OC)c3)n(C(=O)CNc3ccc(Cl)cc3)n2)ccc1O`, the growth in experiment [1] is 31%; in experiment [2] it was 24.3%; in experiment [3], -7.11% (active); in experiment [4], 24.9%; in experiment [5] it was 13.8%; in experiment [6] it was 7.69% (active). In addition, the growth is 48.6% in experiment [7] and 20.2% in experiment [8].
Take `Cc1cc(C)cc(Nc2ccc([N+](=O)[O-])c(NCCN3CCOCC3)n2)c1`: the growth in experiment [1] was 56.3%; in experiment [2] it was 9.31% (active); in experiment [3] it was -30.1% (active); in experiment [4], 31%; in experiment [5] it was 13.2%; in experiment [6], 5.31% (active). The results for the growth in experiment [7] and in experiment [8] were 9% (active) and 15.4%, respectively.
As for `O=C(CSc1nc2ccc([N+](=O)[O-])cc2[nH]1)Nc1ccc(Br)cc1`, the growth in experiment [1] is 8.75% (active); in experiment [2], 50.4%; in experiment [3], 46.5%; in experiment [4], 74.5%; in experiment [5], 64.5%; in experiment [6], 28.2%. The growth is 79.6% in experiment [7] and 56.2% in experiment [8].
As to `C=C1C(=O)O[C@H]2[C@H]1CC/C(COC(=O)c1cc3cc(F)ccc3[nH]1)=C\CC[C@@]1(C)O[C@@H]21`, the growth in experiment [1] is -51.8% (active); in experiment [2], -82.9% (active); in experiment [3] it was -82% (active); in experiment [4], -69.2% (active); in experiment [5], -61.7% (active); in experiment [6], -87.2% (active). For the same compound, the growth in experiment [7] was -83.4% (active); in experiment [8], -48% (active).
Turning to `O=C(CCl)Nc1ccc2c(Nc3cc(O)ccc3Cl)ncnc2c1`, the growth in experiment [1] is -52.4% (active); in experiment [2], -78.5% (active); in experiment [3], -69.4% (active); in experiment [4], -60.6% (active); in experiment [5], -57.9% (active); in experiment [6], -74.5% (active). For the same compound, the growth in experiment [7] is -3.99% (active); in experiment [8], -64.7% (active).
For the compound `CN1CCN(C(=O)c2cc(-c3ccc4ncnc(N5CCc6cc(F)c(Cl)cc65)c4c3)cnc2N)CC1`, the growth in experiment [1] is -1.85% (active); in experiment [2], -20.4% (active); in experiment [3], -2.06% (active); in experiment [4], 4.9% (active); in experiment [5], 4.21% (active); in experiment [6] it was -30.3% (active). The figures for the growth in experiment [7] and in experiment [8] were -7.55% (active) and 10.7%, respectively.
Regarding `N#C/C(=C\c1ccc(-c2ccc(Cl)cc2)o1)c1ccc(Cl)cc1`, the growth was 51.2% in experiment [1]; 79.5% in experiment [2]; 85.1% in experiment [3]; 66.2% in experiment [4]; 62.1% in experiment [5]; 12.7% in experiment [6]. Moreover, the growth is 96.4% in experiment [7] and 88.9% in experiment [8].
Take `Cc1ccccc1CNc1c2ccccc2nc2ccccc12`: the growth is 24.6% in experiment [1]; 55.9% in experiment [2]; 23.9% in experiment [3]; 13.8% in experiment [4]; 6.93% (active) in experiment [5]; 7.9% (active) in experiment [6]. Also, the growth in experiment [7] was 16.2%; in experiment [8] it was 16.9%.
As to `O=C(Cn1nnc([N+](=O)[O-])n1)c1ccccc1`, the growth was 78.9% in experiment [1]; 113% in experiment [2]; 85.4% in experiment [3]; 91.1% in experiment [4]; 80.9% in experiment [5]; 60% in experiment [6]. For the same compound, the figures for the growth in experiment [7] and in experiment [8] were 102% and 95.9%, respectively.
